# Laboratory results as given in PubChem BioAssay AID493056 (National Center for Advancing Translational Sciences (NCATS), 2011).
# Out of some 360,000 compounds screened, about 2,400 (0.67%) were called active. Many of the other results were omitted from the sample, so actives are more common in it than they were. A number with no mark means an inactive call. Rule as the data show it: active = enhancement above about 30%; inactive = the rest.
# Target: Thyrotropin-releasing hormone receptor (Homo sapiens) (UniProt P34981)
# Test: qHTS for Small Molecule Agonists and Allosteric Enhancers of Human TRH Receptor: Primary Screen for Enhancers; also: 0% is about no effect
# Details: TRHR cells, fluo-8 calcium fluorescence, EC20 TRH enhancement; at 2 µM; active compounds read high
# Method in brief: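 Enhancer read-out: after compound pinning and an initial kinetic agonist-mode read, an EC20 of TRH (10 nM final) was injected and fluo-8 calcium signal (Ex 480/Em 530) followed at 1 s/cycle for 100 cycles in TRHR-expressing cells.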
# Sequence of Thyrotropin-releasing hormone receptor (Homo sapiens) (P34981 whole entry, looked up): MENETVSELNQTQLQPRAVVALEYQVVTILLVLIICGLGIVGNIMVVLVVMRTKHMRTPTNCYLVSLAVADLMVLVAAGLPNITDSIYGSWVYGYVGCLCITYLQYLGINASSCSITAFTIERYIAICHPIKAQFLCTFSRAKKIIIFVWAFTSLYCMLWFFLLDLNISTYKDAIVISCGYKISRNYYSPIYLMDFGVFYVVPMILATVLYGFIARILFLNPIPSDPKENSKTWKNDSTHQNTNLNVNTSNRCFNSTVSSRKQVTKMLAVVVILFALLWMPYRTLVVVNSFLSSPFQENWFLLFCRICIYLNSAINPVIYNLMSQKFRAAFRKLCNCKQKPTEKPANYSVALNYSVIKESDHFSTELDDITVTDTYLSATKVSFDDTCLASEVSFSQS
row,SMILES,enhancement
1,COC(=O)c1c(NC(=O)C(C)Oc2ccc(Cl)c(C)c2)sc(C)c1C (stereo not given),-3.22%
2,Cc1cccc(NC(=O)CSc2ncc(-c3ccccc3)[nH]2)c1C,-2.76%
3,COc1cc(OC)c(NC(=O)c2cnc(N3CCCC3)nc2C)cc1Cl,0.561%
4,COC(=O)c1ccccc1NC(=O)c1ccc(C#N)cc1,6.65%
5,CCCc1cc(=O)[nH]c(SCC(=O)c2c(N)n(CC(C)C)c(=O)n(C)c2=O)n1,38.3% (active)
6,CCOc1ccc(N(CC)C(=O)c2cc3c(=O)oc4ccccc4c3s2)cc1,-1.26%
7,COc1cccc(NC(=O)c2csnn2)c1,1.76%
8,CCOC(=O)c1c(NC(=O)Cc2coc3ccc(CC)cc23)sc2c1CCC2,-3.01%
9,Cc1ccc(C)c(N2CCN(CCCNC(=O)Nc3ccc(Cl)cc3)CC2)c1,2.7%
10,O=C(Nc1nnc(-c2ccc(Cl)cc2)o1)c1ccccc1Br,1.12%
11,O=C(COC(=O)c1c2c(nc3ccccc13)CCCC2)c1ccc(Br)s1,35% (active)
12,O=C(NCC(=O)N(CC1CCCO1)C(C(=O)NC1CCCCC1)c1ccccc1)c1ccco1 (stereo not given),35.9% (active)
13,O=C1COc2ccc(C(=O)COC(=O)c3cccnc3Cl)cc2N1,-8.83%
14,Cc1cc(C)cc(NC(=O)NC2CCCCCCC2)c1,-4.13%
15,CCc1nn(CC(=O)N2CCN(c3ccc(Cl)cc3)CC2)c(=O)c2cc3occc3n12,3.41%
16,Cc1ccc(Cl)c(OCC(=O)NN2CCN(C)CC2)c1,1.82%
17,COc1ccc(C(=O)N2CCC(c3nc4ccccc4o3)CC2)cc1,6.96%
18,Cc1cc(C)c(NC(=O)CCc2c(C)nc3c(c(C)nn3C(C)(C)C)c2C)c(C)c1,31% (active)
19,O=C(NCCCNCc1ccccc1)c1ccc(/C=N/O)nc1,15.9%
20,Cn1c(SCC(=O)N2CCCc3ccccc32)ncc(C(=O)Nc2ccc(F)cc2)c1=O,7.76%
21,O=C(NCCS(=O)(=O)N1CCN(c2ccc(F)cc2)CC1)c1ccccc1Br,1.15%
22,COc1c(Cl)cc(C(=O)N(Cc2ccccc2F)C2CCS(=O)(=O)C2)cc1Cl (stereo not given),34% (active)
23,Cc1ccc(N(C(=O)CNC(=O)c2ccco2)C(C(=O)NC2CCCC2)c2ccncc2)cc1 (stereo not given),0.937%
24,COc1ccc(NC(=O)C2CCN(c3ccc(Sc4ccc(C)cc4)nn3)CC2)c(OC)c1,7.96%
25,N#Cc1ncc(C(F)(F)F)cc1Oc1cccnc1,-3.06%
